In PubChem BioAssay (NCATS) one finds Potency data, which are given here for 18 compounds.

Assay [1] can be described thus: qHTS of pediatric cancer cell lines to identify multiple opportunities for drug repurposing: Primary screen for TC32 cells (AID 1347089). Note: nearly all actives have a fitted effect of over 60% in size. The method in brief: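 A viability screen of TC32 cells was run over 48 h, with primary MIPE doses spanning 0.78 nM–46 µM and NPC doses 0.59 nM–46 µM. ATP luminescence (CellTiter-Glo) served as the read-out.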
Background: Quantitative high-throughput screening tests each substance at several concentrations.

A short description of assay [2]: qHTS of pediatric cancer cell lines to identify multiple opportunities for drug repurposing: Primary screen for DAOY cells (AID 1347090). Note: nearly all actives have a fitted effect of over 55% in size. The gist of the method: (§1)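 Eight- or eleven-point concentration series, 48 h treatment at 37 degrees C in growth media; readout CellTiter-Glo luminescence. Potency and efficacy were taken from the concentration-response curves.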

The nature of assay [3]: qHTS of pediatric cancer cell lines to identify multiple opportunities for drug repurposing: Primary screen for SJ-GBM2 cells (AID 1347091). The method in brief: as §1
The nature of assay [4]: qHTS of pediatric cancer cell lines to identify multiple opportunities for drug repurposing: Primary screen for A673 cells (AID 1347092). Note: nearly all actives have a fitted effect of over 45% in size. The method in brief: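 Titration-based qHTS on A673 cells: MIPE compounds spanned 11 points (0.78 nM to 46 µM final), NPC compounds 8 points (0.59 nM to 46 µM final). Viability after 48 h was measured by ATP luminescence.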
The nature of assay [5]: qHTS of pediatric cancer cell lines to identify multiple opportunities for drug repurposing: Primary screen for BT-37 cells (AID 1347094). The method in brief: (§2)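 Viability was measured as metabolically active cells after 48 hours of treatment, read by CellTiter-Glo luminescence. Compounds were tested at multiple final concentrations, giving concentration-response curves.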

Assay [6] in a line: qHTS of pediatric cancer cell lines to identify multiple opportunities for drug repurposing: Primary screen for NB-EBc1 cells (AID 1347095). The method in brief: as §2
A short description of assay [7]: qHTS of pediatric cancer cell lines to identify multiple opportunities for drug repurposing: Primary screen for U-2 OS cells (AID 1347096). Note: nearly all actives have a fitted effect of over 50% in size. The method in brief:
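Cells (500-1,000/well) in growth media were settled 5 h at 37 degrees C, then given compounds for 48 h. Viability was read as CellTiter-Glo luminescence. Primary runs used MIPE at 11 points (0.78 nM-46 µM) and NPC at 8 points (0.59 nM-46 µM); follow-ups used 11 points.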

Assay [8] is described as follows: qHTS of pediatric cancer cell lines to identify multiple opportunities for drug repurposing: Primary screen for SK-N-MC cells (AID 1347093). The method in brief: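 Metabolically active cells were quantified by ATP-dependent luminescence (CellTiter-Glo, 15 min at room temperature) following 48 h treatment. Cells had been plated at 500-1,000 per well and settled for 5 h beforehand.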

Records with an inconclusive call do not appear. Calls of active or inactive are those of the source. Calls come from the whole dose curve; as a rule, active = well fitted curve in the direction sought with a large enough effect; inconclusive = small, poorly fitted or top-dose-only effect, or another doubt; inactive = no such curve, though single readings can be large; an effect the other way counts as inactive or inconclusive.
Potency is the fitted concentration of half-maximal effect.

`C=CC(=O)Nc1cc2c(Nc3ccc(F)c(Cl)c3)ncnc2cc1OCCCN1CCOCC1`: in assay [1], the Potency entry was “inactive”. Moreover, the Potency in assay [2] was 18.7 µM (active); in assay [3], 16.8 µM (active); in assay [4], 4.69 µM (active); in assay [5], 6.85 µM (active); in assay [6], 18.7 µM (active); in assay [7] it was 7.43 µM (active).
As to `Nc1nc(NCCNc2ncc(-n3ccnc3)c(-c3ccc(Cl)cc3Cl)n2)ccc1[N+](=O)[O-]`, in assay [1], the Potency entry is “inactive”. Besides, the Potency in assay [2] is 14.8 µM (active); in assay [3], 4.69 µM (active); in assay [4], 9.35 µM (active); in assay [8], 1.66 µM (active); in assay [6], 13.2 µM (active).
Turning to `COc1ccc(F)c(F)c1C(=O)c1cnc(NC2CCN(S(C)(=O)=O)CC2)nc1N`, the Potency in assay [1] was 5.87 µM (active); in assay [2], 3.72 µM (active); in assay [3] it was 0.743 µM (active); in assay [4], 1.48 µM (active); in assay [5], 3.43 µM (active); in assay [6], 0.296 µM (active).
As to `Nc1ncnc2c1c(-c1cccc(OCc3ccccc3)c1)cn2C1CC(CN2CCCC2)C1` (configuration not stated), the Potency in assay [1] was 6.58 µM (active); in assay [3] it was 20.9 µM (active); in assay [4], 18.7 µM (active); in assay [8], 0.662 µM (active); in assay [6], 4.69 µM (active). Further, the Potency entry in assay [2] is “inactive”.
As to `Cc1cnc(Nc2ccc(F)cc2Cl)nc1-c1c[nH]c(C(=O)N[C@H](CO)c2cccc(Cl)c2)c1`, the Potency entry in assay [1] is “inactive”. Moreover, the Potency in assay [2] is 7.43 µM (active); in assay [3], 0.264 µM (active); in assay [4] it was 0.0372 µM (active); in assay [8] it was 2.35 µM (active); in assay [5], 0.485 µM (active); in assay [6], 0.833 µM (active). Further, the Potency in assay [7] was 7.43 µM (active).
In the case of `CNc1nccc(-c2cccnc2Oc2cc(C(=O)Nc3cccc(C(F)(F)F)c3)ccc2C)n1`, the Potency result in assay [1] was “inactive”. Also, the Potency is 14.8 µM (active) in assay [2]; 9.35 µM (active) in assay [3]; 2.96 µM (active) in assay [4]; 3.72 µM (active) in assay [8]; 3.32 µM (active) in assay [6]; 11.8 µM (active) in assay [7].
Turning to `CC(C)c1cnn2c(NCc3ccccc3)cc(N[C@@H](CO)[C@H](O)CO)nc12`, the Potency in assay [1] is 1.47 µM (active); in assay [2], 0.372 µM (active); in assay [3], 0.166 µM (active); in assay [4], 0.118 µM (active); in assay [5] it was 0.306 µM (active); in assay [6] it was 0.187 µM (active).
On to `O=C(O)c1ccc2c(c1)nc(Nc1cccc(Cl)c1)c1ccncc12`, for which, in assay [1], the Potency entry was “inactive”. For the same compound, the Potency in assay [2] is 4.69 µM (active); in assay [3] it was 7.43 µM (active); in assay [4], 4.69 µM (active); in assay [8], 0.935 µM (active); in assay [5], 7.69 µM (active); in assay [6], 2.35 µM (active). For the same compound, the Potency in assay [7] is 18.7 µM (active).
Consider `Cc1c(C)n(Cc2ccc(-c3ccccc3C(=O)O)cc2)c2ccc(C(=O)N[C@@H](C)c3ccc([N+](=O)[O-])cc3)cc12`, for which the Potency result in assay [1] and in assay [7] was “inactive” throughout. Also, the Potency in assay [2] is 0.0296 µM (active); in assay [3], 23.5 µM (active); in assay [4] it was 0.148 µM (active); in assay [8], 0.0187 µM (active); in assay [5], 0.968 µM (active).
`Nc1ccccc1NC(=O)c1ccc(CNc2nccc(-c3cccnc3)n2)cc1`: the Potency in assay [1] was 6.58 µM (active); in assay [2], 7.43 µM (active); in assay [3] it was 2.35 µM (active); in assay [4], 2.35 µM (active); in assay [8], 0.187 µM (active); in assay [6], 0.743 µM (active). Moreover, the Potency in assay [7] was 4.69 µM (active).
Take `COc1cc(=C2C=c3ccccc3=N2)[nH]c1=Cc1[nH]c(C)cc1C`: in assay [1], the Potency entry is “inactive”. Moreover, the Potency in assay [2] was 14.8 µM (active); in assay [3] it was 1.18 µM (active); in assay [4] it was 4.69 µM (active); in assay [8], 3.72 µM (active); in assay [6], 0.743 µM (active).
`O=C(c1cncc(Br)c1)N1CCC(N2CCCC2)CC1`: the Potency result in assay [1], in assay [2], in assay [3], in assay [4], in assay [8] and in assay [5] was “inactive” in each case. The Potency entry in assay [7] was “inactive”.
Regarding `C=CC(=O)Nc1cccc(Oc2nc(Nc3ccc(N4CCN(C)CC4)cc3)ncc2Cl)c1`, the Potency was 7.39 µM (active) in assay [1]; 0.935 µM (active) in assay [2]; 1.87 µM (active) in assay [3]; 0.935 µM (active) in assay [4]; 0.469 µM (active) in assay [8]; 21.7 µM (active) in assay [5]. The Potency in assay [6] is 2.35 µM (active); in assay [7], 4.69 µM (active).
As for `O=C(C=Cc1cccc(S(=O)(=O)Nc2ccccc2)c1)NO`, the Potency was 9.54 µM (active) in assay [1]; 8.55 µM (active) in assay [2]; 2.15 µM (active) in assay [3]; 4.29 µM (active) in assay [4]; 1.21 µM (active) in assay [8]; 1.91 µM (active) in assay [6]. Moreover, the Potency in assay [7] is 5.4 µM (active).
Take `CC(NCc1ccc2c(c1)nc(NC(=O)c1ccc(-c3cn[nH]c3)s1)n2CC(C)(C)O)C(C)(C)C` (configuration not stated): the Potency in assay [1] is 2.62 µM (active); in assay [2] it was 2.96 µM (active); in assay [3], 0.296 µM (active); in assay [4], 0.187 µM (active); in assay [8] it was 0.743 µM (active); in assay [5], 0.485 µM (active). For the same compound, the Potency is 0.418 µM (active) in assay [6] and 1.18 µM (active) in assay [7].
For `O=C(NCCCNc1nc(Nc2cccc(NC(=O)N3CCCC3)c2)ncc1I)c1cccs1`, the Potency in assay [1] was 2.62 µM (active); in assay [2] it was 14.8 µM (active); in assay [3], 2.96 µM (active); in assay [4], 7.43 µM (active); in assay [5], 24.3 µM (active); in assay [6], 23.5 µM (active). Further, the Potency entry in assay [7] is “inactive”.
On to `Cc1cn2cc(C(=O)N(C)CCO)cc(N[C@@H]3CCOc4cccc(C)c43)c2n1`, for which the Potency result in assay [1], in assay [2], in assay [3], in assay [4], in assay [8] and in assay [5] was “inactive” throughout. Further, the Potency result in assay [6] and in assay [7] was “inactive” each time.
As to `CC(C)(C)OC(=O)Nc1ccc(-c2cc(C(=O)NCCCCCCC(=O)NO)no2)cc1`, the Potency was 9.3 µM (active) in assay [1]; 4.69 µM (active) in assay [2]; 1.48 µM (active) in assay [3]; 2.96 µM (active) in assay [4]; 0.833 µM (active) in assay [8]; 5.44 µM (active) in assay [5]. The values for the Potency in assay [6] and in assay [7] were 1.18 µM (active) and 4.69 µM (active), respectively.
